Data reported in PubChem BioAssay AID1159506 (National Center for Advancing Translational Sciences (NCATS), 2015).
Whole data set: some 59,000 sequences, median the read-out near -0.00055, cut for the lowest 2% near -2. Many of the other results were omitted from the sample, so the lowest values are more common in it than they were.

Test: Identification of proteins required for the processing of the EWS-FLI1 nascent transcript;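 further: robust z of luciferase light less the median z of siRNAs with the same seed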
Conditions: TC32 Ewing sarcoma NR0B1-luc vs CMV-luc (EWS-FLI1 target promoter against control promoter), 48 h; screened at 20 nM (by protocol)
Experimental: Ewing sarcoma (ES) cells depend on the EWS-FLI1 fusion transcription factor for cell survival. Using an assay of EWS-FLI1 activity and genome-wide siRNA screening we have identified proteins required for the processing of the EWS-FLI1 nascent transcript. Parallel genome-wide siRNA-mediated RNAi screens were conducted in Ewing sarcoma TC32 cell lines expressing a luciferase (luc) reporter protein driven by either the promoter of the EWS-FLI1 target gene NR0B1 (TC32-NR0B1-luc) or the CMV promoter (TC32-CMV-luc). Luciferase activity was assessed 48 hours post siRNA-transfection.
Twenty microl of serum-free media containing Lipofectamine RNAiMax (0.05 microl) was added to wells containing siRNA (0.8 pmol). Lipid and siRNA were allowed to complex for 45 min at ambient temperature before addition of 600 cells in RPMI-1640, 20% FBS to yield final transfection mixtures containing 20 nM siRNA in RPMI-1640, 10% FBS. Luciferase expression was measured using OneGlo (Promega, Madison, WI). The genome-wide screening campaign was conducted using Ambion's human genome library version 4.1 (Ambion, Austin TX). This library targets approximately 21000 human genes, three siRNAs per gene. Each siRNA is arrayed in an individual well of a 384-well plate. Parallel transfections were conducted in TC32-NR0B1-luc and TC32-CMV-luc cell lines and luciferase expression (OneGlo, Promega) was assayed 48 h later on a PerkinElmer Envision 2104 Multilabel plate reader (PerkinElmer, Waltham, MA). Qiagen's AllStars Negative control was incorporated on all screening plates for normalization (16 wells per plate). Qiagen, Germantown, MDsiGL4 was incorporated as a positive transfection control (16 wells per plate) on all plates. […] The raw luciferase data for the NR0B1- and CMV-luc screens were normalized and z-score-MAD transformed using standard methods (Chung et al., 2008). The miRNA-like seed sequence of every siRNA was determined and the median z-score for all siRNA sequences with the same seed sequence was calculated. This z-score was subtracted from the z-score associated with each siRNA with that seed sequence to generate a seed-adjusted z-score value (Z) that was used when the results for the three siRNAs corresponding to each gene were compared (Marine et al., 2012)

First: UAAACAAUACGUCAGUGCC against OR51T1
Second: UUCGUUCACGGCUAUGACC against CHL1
The seed-corrected z-score of the first is lower: -0.809 for the first, 0.202 for the second.

First: UGAGUUUCAGGUUCUCCGG against CAB39L
Second: UUCCGGAUCAGAUCAUGGG against FAM118A
The seed-corrected z-score of the first is lower: -2.64 for the first, -0.123 for the second.

First: UACAUUCUUGGUUUCAACC against LOC729860
Second: UUAUAUUCAUCCUUGUGAC against CRKL
The seed-corrected z-score of the first is higher: 1.84 for the first, 0.239 for the second.

Compared with UUCUGGUUUGUUUUCAGGC against BAG3, AACCGAACAAAUGAAUAUC against TIA1 is higher in seed-corrected z-score: -2.98 for the first, -1.17 for the second.

Compared with UAAUCUGCAAGUCAAGUCU against LYSMD2, UUCACGACGAUGAUUCCCU against DYNLRB1 is higher in seed-corrected z-score: -1.06 for the first, -0.1 for the second.

Going from UCCUCUGUAACCACACUCG against GPT2 to AAACUAUACACGGUCGUCC against RFESD, the seed-corrected z-score falls from -0.193 to -0.265.

Going from UUAGGUUCAACAUCCACAA against SNRPD1 to AAGGAUAUUAAGAAGAAUC against ARMCX1, the seed-corrected z-score rises from -2.57 to 0.793.

First: UACGAUGAUAGCCUUGACC against CNOT10
Second: UCAAGCUUCACUUUCUUCC against DNAJC17
The seed-corrected z-score of the first is lower: -0.215 for the first, 1.06 for the second.

First: AAAAUGAGAACGUAAAGUC against VN1R5
Second: UCCUGGAUGCGAUUUAUGG against DDRGK1
The seed-corrected z-score of the first is higher: -0.139 for the first, -0.145 for the second.

Compared with UUCUCGUCGAGGUAGAUUU against ITM2C, UAACAUACUGGUCCCAUUG against PCTP is lower in seed-corrected z-score: 0.584 for the first, -1.08 for the second.

Going from UAUCUUCUAAUGCAAUCCU against RTP2 to ACCUUGACCACACUUAUUU against VSTM2L, the seed-corrected z-score falls from 0.814 to -1.03.

Going from UGCUUAACAAGAUCUGAAC against ZNF271P to UCGGCGAUGUAGGAGAUGG against APBA2, the seed-corrected z-score rises from -2.37 to 0.0663.

Going from AGAAAAUCUAUCUUCCUCU against PFDN5 to UGGGAUAUCACCAACGACG against CCDC168, the seed-corrected z-score falls from -0.0703 to -0.371.

First: UCAUCUAGAAGAAUAUUCU against SGK494
Second: AAGCUUGCCAAUACCCUGG against RPLP2
The seed-corrected z-score of the first is higher: 0.387 for the first, -2.77 for the second.

First: UCUAUGUUGACAACCUCUC against DSPP
Second: UUGCAUUUUAUCACAGUAG against LY96
The seed-corrected z-score of the first is higher: 2.05 for the first, -0.122 for the second.

Compared with UCAGCAAAAACAUCUCACU against OR4Q3, AAACUGACCAUUCACUACC against DCAF12 is lower in seed-corrected z-score: 0.873 for the first, -10.7 for the second.

Compared with UCUGGAAUUUGGGUUGAUG against C1orf105, UAGAUGUGCAUGUAGGUGA against ADO is higher in seed-corrected z-score: -0.114 for the first, 0.279 for the second.

First: AAGGCAUCCAAGAAGCUCC against KCNK6
Second: UUGGAAACUACAGAUGAGA against WDR82
The seed-corrected z-score of the first is higher: 0.0975 for the first, -2.39 for the second.

Going from UUCCUUAAGGUGUCCCUCC against HSPA12A to UUGCGAUGGAAAGACAUGU against CD5, the seed-corrected z-score rises from 0.369 to 0.451.

Compared with AAUGCUCUCAGUUGAGAUG against C19orf44, UAACCUCUGGGUCACAUGC against ACIN1 is higher in seed-corrected z-score: -0.0313 for the first, 0.0177 for the second.

Going from UCUGUCUAAAUAACUUAUU against NAT8L to UAUUGAAUGAUGUGGAGUC against PTCD2, the seed-corrected z-score rises from -0.913 to 0.667.

Going from UUAAGUAUUGGAUUUCAUA against DEFB116 to UCGGAAUAAAUUGAGCUGC against API5, the seed-corrected z-score falls from 0.226 to -16.5.

First: UGUGCGAGAACAUUCCUGC against HIP1R
Second: UUUGUGCAUGCUGUCGUUC against TNIP2
The seed-corrected z-score of the first is higher: 0.0278 for the first, -0.335 for the second.

First: UACAGCUAAACUGUACAGC against ORC6
Second: UUCGGUUCAUGACAAAUAC against SLC35F5
The seed-corrected z-score of the first is lower: -2.09 for the first, 0.354 for the second.

Compared with UAGCAUACUAUUGUCCUGC against MRPL42, UCCUGGUUCACCAAUUUCU against COL9A1 is lower in seed-corrected z-score: 0.102 for the first, -0.362 for the second.

Going from UAGGUUAUGAAAUUAAUCA against MAP6D1 to AUUCAUAGAAGUAUUCUGC against WIF1, the seed-corrected z-score rises from -2.45 to -0.598.

Going from UAAGUUUUGAGGAUAGGUG against ZNF117 to UUGGGAUUCAGGUUCCGCU against TCF3, the seed-corrected z-score falls from 0.415 to -0.377.

Going from UCGCUUCCCAGAAUUGCUG against GPR65 to AUGGGAAUAGGAAAGUAUG against OR2M4, the seed-corrected z-score falls from 1.15 to -2.09.

Going from UGUCCAAUUAGGGACCAGC against SLF2 to ACUGUAUAGAUUGUGAACC against KDM3B, the seed-corrected z-score rises from -0.225 to 1.03.

Compared with UUCCAUAGUAGUAGGAUCU against TMEM14B, UCUGGUUAUCAGAAAACCC against PCNP is lower in seed-corrected z-score: 0.134 for the first, 0.114 for the second.

Going from UUGUGGUUUAGGGUUUUCU against YBX1 to UUCUUAUAACCAUUGACUG against SLCO1B3, the seed-corrected z-score rises from -2.1 to 0.328.

First: UAAAGAGUGGUGUUGGUGG against RSPH3
Second: UUUAGUUCCAGUGCCUUAG against CCDC151
The seed-corrected z-score of the first is lower: -0.756 for the first, 0.491 for the second.

Compared with CUUUCAGCGUGGCUGUUCC against C6orf132, UUCCUAAUAAACCCAGCGC against SOWAHD is higher in seed-corrected z-score: -4.94 for the first, -0.0823 for the second.

First: UCAGAGAUCAAAGAGAAGU against TUBB4A
Second: UGAGUGAAGUGCGAUAUCC against ELL
The seed-corrected z-score of the first is higher: 0.356 for the first, 0.176 for the second.

Going from UAGGAACCAGAAAUAAUCC against ATP8A2 to UUAGGGAUGACGUGGGUGC against GRIN1, the seed-corrected z-score falls from -0.455 to -2.06.

Going from UUAAACUCCACGUCGUCAG against SIRPB1 to UUUAUGGAUCUAAUUGUCG against CBWD1, the seed-corrected z-score rises from -0.756 to 0.289.

Going from UGCAUGGUGAUAGUCAGGU against CD7 to AAACCGUCCUUCCUCAUGC against IL16, the seed-corrected z-score rises from -0.0598 to 0.0574.

First: UUAGUCUUCCCGGAUUGCC against ADAR
Second: UUCUGGAUAAACAUAUUCC against MCU
The seed-corrected z-score of the first is higher: 0.696 for the first, -0.133 for the second.

First: UUCCAGUUAAACUGUAGCC against LOC643770
Second: UUAAUAACCUCAGAAAUGG against TCTEX1D1
The seed-corrected z-score of the first is lower: -2.78 for the first, 0.0567 for the second.

Compared with UAUUUGCGAAGUCAUGAGG against COPB1, UGAAUAUCAACAGUCCCUC against ZNF731P is higher in seed-corrected z-score: -3.25 for the first, 0.959 for the second.

Compared with UAAAUGACAGAAGCCGUUG against SUCLG1, UCACAGAUGCCUGUAAAUG against TSACC is lower in seed-corrected z-score: -0.0373 for the first, -0.571 for the second.

Compared with GCUUGCACGACUCACAGAC against DEFB105A, AGAGUGUAAUGAGUCUUUG against SCAPER is lower in seed-corrected z-score: 1.34 for the first, 0.141 for the second.

With UCCUCCUUGUCCAUGAUGC against CDC42EP4 the seed-corrected z-score was 0.732.
